Reference: article PMC11447256

What was measured:
[1] = molecular target: Eukaryotic translation initiation factor 3 subunit B (UniProt P55884); assay: cross-linking mass spectrometry
Histone H2A type 2-B = Histone H2A type 2-B (UniProt Q8IUE6); assay: cross-linking mass spectrometry
[2] = molecular target: Large ribosomal subunit protein eL6 (UniProt Q02878); assay: cross-linking mass spectrometry
[3] = molecular target: Large ribosomal subunit protein eL8 (UniProt P62424); assay: cross-linking mass spectrometry
Nucleolar protein 16 = Nucleolar protein 16 (UniProt Q9Y3C1); assay: cross-linking mass spectrometry
[4] = molecular target: Large ribosomal subunit protein uL13 (UniProt P40429); assay: cross-linking mass spectrometry
[5] = molecular target: Large ribosomal subunit protein eL31 (UniProt P62899); assay: cross-link between two proteins; cross-linking mass spectrometry
[6] = molecular target: Large ribosomal subunit protein uL15 (UniProt P46776); assay: cross-linking mass spectrometry
[7] = molecular target: Large ribosomal subunit protein eL20 (UniProt Q02543); assay: cross-link between two proteins; cross-linking mass spectrometry
[8] = molecular target: Small ribosomal subunit protein uS4 (UniProt P46781); assay: cross-linking mass spectrometry
[9] = molecular target: Small ribosomal subunit protein uS9 (UniProt P62249); assay: cross-linking mass spectrometry
[10] = molecular target: Large ribosomal subunit protein eL19 (UniProt P84098); assay: cross-link between two proteins; cross-linking mass spectrometry
[11] = molecular target: Large ribosomal subunit protein eL36 (UniProt Q9Y3U8); assay: as above
[12] = molecular target: Large ribosomal subunit protein eL43 (UniProt P61513); assay: as above
[13] = molecular target: Small ribosomal subunit protein eS24 (UniProt P62847); assay: as above
[14] = molecular target: Small ribosomal subunit protein uS5 (UniProt P15880); assay: as above
[15] = molecular target: Small ribosomal subunit protein uS8 (UniProt P62244); assay: as above

In the case of “Small ribosomal subunit protein uS4, P46781”, the “listed as a hit” value [1] is reported as “yes”.

Histone H3.1, P68431 was tested, and the “listed as a hit” value (Histone H2A type 2-B) was “yes”.

For “Large ribosomal subunit protein uL30, P18124”, the “listed as a hit” value [2] was “yes”.

“Large ribosomal subunit protein eL13, P26373” was tested, and the “listed as a hit” value [3] was “yes” and the “listed as a hit” value (Nucleolar protein 16) was “yes”.

“Large ribosomal subunit protein uL3, P39023” was tested, and the “listed as a hit” value [4] was “yes” and the “listed as a hit” value [5] was “yes”.

In the case of “Large ribosomal subunit protein uL16, P27635”, the “listed as a hit” value [4] is reported as “yes” and the “listed as a hit” value [6] is reported as “yes”.

“Large ribosomal subunit protein uL13, P40429” was tested, and the “listed as a hit” value [6] was “yes” and the “listed as a hit” value [7] was “yes”.

With “Small ribosomal subunit protein uS3, P23396” the “listed as a hit” value [8] was “yes” and the “listed as a hit” value [9] was “yes”.

In the case of “Large ribosomal subunit protein eL43, P61513”, the “listed as a hit” value [10] is reported as “yes”.

For “Large ribosomal subunit protein eL30, P62888”, the “listed as a hit” value [10] was “yes”.

For “Large ribosomal subunit protein uL1, P62906”, the “listed as a hit” value [11] was “yes”.

“Large ribosomal subunit protein eL34, P49207” was tested, and the “listed as a hit” value [12] was “yes”.

With “Small ribosomal subunit protein uS17, P62280” the “listed as a hit” value [13] was “yes”.

“Small ribosomal subunit protein uS2, P08865” was tested, and the “listed as a hit” value [14] was “yes”.

“Small ribosomal subunit protein uS5, P15880” was tested, and the “listed as a hit” value [15] was “yes”.
